Experimental data: the supplement of paper PMC6555819

test system: LXRa homodimer (NR concentration 270 nM); test: PBM binding z-score (relative to random genomic background probes); higher = stronger binding; sequences stand for … in GC…GCGATTGACAGCGTAGAATGAAGG
In short: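 On custom Agilent 4×180K arrays, double-stranded probes with 34-nt variable regions carried direct-repeat seeds, single-nucleotide variants, half-site ablations or random human genomic background. Ligand-free nuclear receptor dimers were applied for 1 h, and binding was read with antibodies against each partner (one per run). Binding z-scores come from regression-normalized fluorescence, with the random background probes as reference.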

**Q.** With TCATATAGGTAACCAGGTGAAAGTCCGTAAGTTA as the sequence, how does the PBM binding z-score read?
**A.** 0.139

**Q.** How did the PBM binding z-score turn out when TGAATGAGGCTATAAGATCAGGGAACGTTGCAAA was run?
**A.** -0.669

**Q.** Which PBM binding z-score does the source give for CCGACTGGGCCAAGGTTACCATAACGCACAGCCA here?
**A.** -0.181

**Q.** With AGAATGAGGTTATTAAGGTCAGGGAATTGCGGTC as the sequence, how does the PBM binding z-score read?
**A.** 3.44

**Q.** Which PBM binding z-score does the source give for CCTTACGAGTCACGAGGTTATAGCACGACGAGCG here?
**A.** 0.451

**Q.** Which PBM binding z-score does the source give for GCTATTAGTTGAAAGGGCCACCGAATGATTCTCG here?
**A.** -0.327

**Q.** With GCTATTAGTTGAAAGGGCAACCGCATGATTCTCG as the sequence, how does the PBM binding z-score read?
**A.** 0.377

**Q.** For CCTGCTTGGTCATGGTCAGCTAATCTACAGTATG, which PBM binding z-score is on record?
**A.** -0.539

**Q.** How did the PBM binding z-score turn out when CAAACTAGGTCACAGAGTTCAAAGTCCGTGCGTA was run?
**A.** 7.46

**Q.** CGTCAAAGTTCACGGTAACGTAACAGAAAGCAGC was tested. Which PBM binding z-score did it give?
**A.** 2.53

**Q.** With ATCTCTAGGTAAAGATAATTCAGTGAATGCAAAT as the sequence, how does the PBM binding z-score read?
**A.** 0.217

**Q.** For GGAACAAGGGCATTCGAGTTGATAGCATGGCGAT, which PBM binding z-score is on record?
**A.** 0.0326

**Q.** For CCTACTGGGGCATAAGGTTACCATAAGCCAGCCC, which PBM binding z-score is on record?
**A.** -0.117

**Q.** GATACAGGGTCAAGGCCAGAGCACGCGTATTGAT was tested. Which PBM binding z-score did it give?
**A.** 0.0226

**Q.** CCTAGTTGGTCAAGGTCACTCACGCTATAGGTAC was tested. Which PBM binding z-score did it give?
**A.** 1.94

**Q.** With TAGCCTGGGTCATTGGGCCAGTATAGTACGCATC as the sequence, how does the PBM binding z-score read?
**A.** -0.677

**Q.** Which PBM binding z-score does the source give for ATCTCTAGTTAAAAGTTCAGTGAATCCCGAGGAT here?
**A.** 1.82

**Q.** With TCTGCTAGGTCAGTGGGTCAGCTAACGAGCTGCC as the sequence, how does the PBM binding z-score read?
**A.** -0.548

**Q.** CCTTACGGGTCACGAGGTTTTAGCACGACGAGCG was tested. Which PBM binding z-score did it give?
**A.** -0.186

**Q.** GCTTACGGGTCAAAGGCTATAGCATGAATAGAAT was tested. Which PBM binding z-score did it give?
**A.** 0.00427

**Q.** Which PBM binding z-score does the source give for AGAATGAGGTTATTAAGTTCAGGGAATTGCGGTC here?
**A.** 2.12

**Q.** Which PBM binding z-score does the source give for ACAGACAGGTGATGAAGGTAACTCCGGCTATCAT here?
**A.** -0.0879

**Q.** How did the PBM binding z-score turn out when ATCTCTAGGTAACAAGTTCAGTGAAAGAGAGGAC was run?
**A.** 0.507

**Q.** How did the PBM binding z-score turn out when CGTCCAAGGTCAAACGTCAGTGAAGAGATGACGG was run?
**A.** 1.39

**Q.** With AGTCACAGTTCAGGACGAGGTAACGTAAAGCACG as the sequence, how does the PBM binding z-score read?
**A.** 0.0856

**Q.** For ACAGACAGGTGAGTGAAGGTAGCTCAGCTGGACG, which PBM binding z-score is on record?
**A.** -0.74

**Q.** With TTACCAAGGTGAAAGGTCGTTGGTGCACGCCTTG as the sequence, how does the PBM binding z-score read?
**A.** 0.325

**Q.** For GCTGCTAGGTCAACTCATGGTCAGCTAAAGCTCG, which PBM binding z-score is on record?
**A.** 0.227

**Q.** How did the PBM binding z-score turn out when CGCACTAGGTCAAGGACAGTGAATCTCCGCACGC was run?
**A.** 0.266

**Q.** For CCAACTAGGTCATCCAGGACAGTGAATACATTGA, which PBM binding z-score is on record?
**A.** 1.3

**Q.** Which PBM binding z-score does the source give for GCATATAGGTAGTACAAGGTGAAAGTCCGATTGT here?
**A.** -0.159

**Q.** Which PBM binding z-score does the source give for GTGCCAAGGTGAATAGGTCGTTGATGAGTAGGCG here?
**A.** -0.344

**Q.** For CGTCCAAGGTCAATGCTATGTCAGTGAAAGCATT, which PBM binding z-score is on record?
**A.** 0.645

**Q.** For CGTCCAAGGTCTATGCTAGGTCAGTGAAAGCATT, which PBM binding z-score is on record?
**A.** 0.995

**Q.** How did the PBM binding z-score turn out when CGAACGAGGGCATGAGTTGATAGAAAATGCCGAT was run?
**A.** -0.393

**Q.** CGTCCAAGGTGAAAGGTCAGTGAAGAGATGACGG was tested. Which PBM binding z-score did it give?
**A.** 0.846

**Q.** With CAAACTATGTCACAGAGGTCAAAGTCCGTGCGTA as the sequence, how does the PBM binding z-score read?
**A.** 5.85

**Q.** For TCTTGAAGATCAAAGGTTAAGAAAGCCGAAGCCT, which PBM binding z-score is on record?
**A.** 0.0814

**Q.** Which PBM binding z-score does the source give for TTACCAAGGTGATAGGTCGTTGATGCACGCCTTG here?
**A.** -0.126

**Q.** TCTGCTTGGTCAGTTGGTCAGCTAACGAGCTGCC was tested. Which PBM binding z-score did it give?
**A.** -1.02
